Results filed as inconclusive are left out. Unless noted, the call rests on the fitted dose curve; in most records, active means well fitted curve in either direction with a large enough effect (not every such curve was filed as active); inconclusive means small, poorly fitted or top-dose-only effect, or another doubt; inactive means flat fitted curve, though single readings scatter.
Legend:
[1] = AP1 Signaling Pathway (AID 357); conditions: ME-180 AP-1-bla reporter, EGF-induced, beta-lactamase ratio, 5 h; at 17.2 µM (top of the series) unless noted;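 further: ME-180 reporter cells stimulated with EGF at its EC50 level; on the % scale 0 is the no-effect control and ±100 the full control effect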
Outline: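 Beta-lactamase reporter under AP-1 response element, ME-180 background. Stimulus: EC50 EGF. Compound exposure 5 h, 37 °C. Detection: CCF4, 2.5 h RT, 460/530 nm. Values: AC50 from titration.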

[2] = NFAT Signaling Pathway (AID 444); conditions: Jurkat NFAT-bla M1, carbachol, beta-lactamase ratio, 5 h; at 17.2 µM (top of the series) unless noted;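 further: carbachol stimulus at about its EC50 of 1 µM final; on the % scale 0 is the no-effect control and ±100 the full control effect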
Outline: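 Jurkat cells carrying an NFAT-driven β-lactamase reporter and co-transfected muscarinic M1 receptor were treated with compound plus carbachol (1 uM final, an EC50 level) for 5 h at 37 °C. CCF4 loading followed for 1 h at RT; 460/530 nm ratio gave %activity.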

[3] = Stat Signaling Pathway (AID 446); conditions: ME-180 (cervical carcinoma) SIE beta-lactamase reporter, IL-6 stimulated, 5 h; at 17.2 µM (top of the series) unless noted;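 further: ME-180 cervical cancer cells given 40 pM IL-6 alongside compound; SIE-controlled beta-lactamase reporter measured as 460/530 nm FRET emission ratio; on the % scale 0 is the no-effect control and ±100 the full control effect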
Outline: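 IL-6/STAT signaling read in ME-180 cells via an SIE beta-lactamase reporter. Stimulus was 40 pM IL-6 (its AC50) for 5 hrs, so both activation and inhibition register.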

[4] = molecular target: Glucocorticoid receptor (Homo sapiens) (UniProt P04150); assay: GR-GFP Redistribution (AID 450;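 active means compounds whose dose series gives a full or clear partial fitted curve of increased nuclear translocation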; further: potency means the concentration at half of the fitted maximal effect)
Chain of Glucocorticoid receptor (Homo sapiens) (P04150 whole entry, looked up): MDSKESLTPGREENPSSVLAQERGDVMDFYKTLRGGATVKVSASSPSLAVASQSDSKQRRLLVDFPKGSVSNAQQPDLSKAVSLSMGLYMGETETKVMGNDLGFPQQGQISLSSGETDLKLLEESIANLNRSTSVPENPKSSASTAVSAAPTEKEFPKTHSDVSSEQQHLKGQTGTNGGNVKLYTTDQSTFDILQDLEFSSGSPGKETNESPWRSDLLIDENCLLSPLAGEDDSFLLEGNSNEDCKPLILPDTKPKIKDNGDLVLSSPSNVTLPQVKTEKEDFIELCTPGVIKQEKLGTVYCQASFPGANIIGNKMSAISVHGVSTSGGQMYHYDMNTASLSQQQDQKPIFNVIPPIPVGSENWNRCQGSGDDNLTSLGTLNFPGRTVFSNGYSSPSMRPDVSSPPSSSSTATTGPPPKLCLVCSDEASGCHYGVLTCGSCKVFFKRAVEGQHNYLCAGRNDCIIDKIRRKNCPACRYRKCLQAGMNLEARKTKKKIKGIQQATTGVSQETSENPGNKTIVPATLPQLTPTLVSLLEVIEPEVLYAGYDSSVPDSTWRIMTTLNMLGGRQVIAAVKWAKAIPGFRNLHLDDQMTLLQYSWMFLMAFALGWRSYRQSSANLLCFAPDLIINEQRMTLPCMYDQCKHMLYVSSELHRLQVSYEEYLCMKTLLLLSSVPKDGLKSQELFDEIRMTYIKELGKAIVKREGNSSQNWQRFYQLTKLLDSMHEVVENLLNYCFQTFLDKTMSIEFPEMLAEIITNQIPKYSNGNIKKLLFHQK

COc1ccc(-c2cc(=O)[nH]c(=O)[nH]2)cc1
inactive: activity change, negative = inhibition [1] 6.12% | activity change, negative = inhibition [2] -4.97% | activity, negative = inhibition [3] -5.47% | Potency [4] > 20.6 µM

COc1ccccc1N(O)C1CC(=O)N(c2ccc(Br)cc2)C1=O (stereo not given)
inactive: activity change, negative = inhibition [1] -7.13% | activity change, negative = inhibition [2] -6.72% | activity, negative = inhibition [3] -0.749% | Potency [4] > 20.6 µM

Cc1nnc(SCC(=O)N2CCC(C(N)=O)CC2)s1
inactive: activity change, negative = inhibition [1] 4.41% | activity change, negative = inhibition [2] 5.46% | activity, negative = inhibition [3] 7.13% | Potency [4] > 20.6 µM

O=C(NCCN1CCOCC1)c1cc2n(n1)C(C(F)(F)F)CC(c1ccc(F)cc1)N2 (stereo not given)
inactive: activity change, negative = inhibition [1] 2.33% | activity change, negative = inhibition [2] 0.228% | activity, negative = inhibition [3] 8.95% | Potency [4] > 20.6 µM

O=C(CN1C(=O)c2ccccc2C1=O)NCc1ccncc1
inactive: activity change, negative = inhibition [1] -3.15% | activity change, negative = inhibition [2] -0.713% | activity, negative = inhibition [3] 5.8% | Potency [4] > 20.6 µM

CCOC(=O)C1=C(C(C)=O)C(c2cccnc2)C(C#N)=C(N)O1 (stereo not given)
inactive: activity change, negative = inhibition [1] 29.3% | activity change, negative = inhibition [2] -19% | activity, negative = inhibition [3] -12.3% | Potency [4] > 20.6 µM

COC(=O)c1ccc(N2C(=O)CC(N3CCN(C(=O)c4ccco4)CC3)C2=O)cc1 (stereo not given)
inactive: activity change, negative = inhibition [1] 3.9% | activity change, negative = inhibition [2] -1.87% | activity, negative = inhibition [3] 0.889% | Potency [4] > 20.6 µM

O=C(O)c1cc2cccc(S(=O)(=O)N3CCOCC3)c2cc1O
inactive: activity change, negative = inhibition [1] 7.94% | activity change, negative = inhibition [2] 0.851% | activity, negative = inhibition [3] 6.34% | Potency [4] > 20.6 µM

CCc1nc(NCCN2CCOCC2)c(C#N)c2c1CCCC2
inactive: activity change, negative = inhibition [1] -11.1% | activity change, negative = inhibition [2] -20.4% | activity, negative = inhibition [3] 6.43% | Potency [4] > 20.6 µM

Cc1sccc1C1C(C#N)=C(N)SC(N)=C1C#N
inactive: activity change, negative = inhibition [1] -12.4% | activity change, negative = inhibition [2] 15% | activity, negative = inhibition [3] -25.4% | Potency [4] > 20.6 µM

O=C(Nc1nccs1)NC(C(F)(F)F)C(F)(F)F
inactive: activity change, negative = inhibition [1] -10.3% | activity change, negative = inhibition [2] 9.14% | activity, negative = inhibition [3] 10.4% | Potency [4] > 20.6 µM

O=C(O)CC(C(=O)N(c1ccccc1)c1ccccc1)N1CCOCC1 (stereo not given)
inactive: activity change, negative = inhibition [1] -5.33% | activity change, negative = inhibition [2] -0.593% | activity, negative = inhibition [3] 8.75% | Potency [4] > 20.6 µM

Nc1cccc(C(=O)O)c1
inactive: activity change, negative = inhibition [1] 8.42% | activity change, negative = inhibition [2] 20.2% | activity, negative = inhibition [3] 4.89% | Potency [4] > 20.6 µM

CN1c2ccccc2N(C)C1c1c(O)ccc2ccccc12
inactive: activity change, negative = inhibition [1] -1.37% | activity change, negative = inhibition [2] -27.9% | activity, negative = inhibition [3] -4.67% | Potency [4] > 20.6 µM

COc1ccc(C2/C(=C(/O)c3cnn(-c4ccccc4)c3C)C(=O)C(=O)N2CCN(C)C)cc1OC (stereo not given)
inactive: activity change, negative = inhibition [1] -0.291% | activity change, negative = inhibition [2] 18.7% | activity, negative = inhibition [3] -4.43% | Potency [4] > 20.6 µM

CC1(C)Cc2c(c(N3CCOCC3)nc3snc(Br)c23)CO1
inactive: activity change, negative = inhibition [1] -5.9% | activity change, negative = inhibition [2] -26.2% | activity, negative = inhibition [3] 13.2% | Potency [4] > 20.6 µM

CC1(C)NC(=O)N(CC(O)COc2ccccc2C(=O)Nc2ccccc2)C1=O (stereo not given)
inactive: activity change, negative = inhibition [1] -6.46% | activity change, negative = inhibition [2] 9.58% | activity, negative = inhibition [3] 3.3% | Potency [4] > 20.6 µM

CCOC(=O)C(C#N)C(Cc1ccccc1)c1ccco1 (stereo not given)
inactive: activity change, negative = inhibition [1] -10.1% | activity change, negative = inhibition [2] -8.09% | activity, negative = inhibition [3] -9.08% | Potency [4] > 20.6 µM

c1ccc(SCc2nc3ccccc3[nH]2)nc1
inactive: activity change, negative = inhibition [1] -0.127% | activity change, negative = inhibition [2] 6.97% | activity, negative = inhibition [3] 8.86% | Potency [4] > 20.6 µM

O=C(c1ccc(N2C(=O)C3CC=C(Cl)CC3C2=O)cc1)N1CCCCC1 (stereo not given)
inactive: activity change, negative = inhibition [1] -18.4% | activity change, negative = inhibition [2] 13% | activity, negative = inhibition [3] -8.18% | Potency [4] > 20.6 µM

Clc1ccccc1-c1nn2c(-c3ccccn3)nnc2s1
inactive: activity change, negative = inhibition [1] -2.63% | activity change, negative = inhibition [2] -11.1% | activity, negative = inhibition [3] 12.8% | Potency [4] > 20.6 µM

Nc1nonc1-c1noc(N2CCOCC2)n1
inactive: activity change, negative = inhibition [1] 4.65% | activity change, negative = inhibition [2] -8.54% | activity, negative = inhibition [3] -2.07% | Potency [4] > 20.6 µM

Cc1oc2nc(SCCCC(=O)NCCCO)nc(N)c2c1C
inactive: activity change, negative = inhibition [1] -11.8% | activity change, negative = inhibition [2] 15.2% | activity, negative = inhibition [3] 4.84% | Potency [4] > 20.6 µM

Cc1nc(NCc2ccccc2)c(C(N)=O)c2c1COC(C)(C)C2
inactive: activity change, negative = inhibition [1] 1.8% | activity change, negative = inhibition [2] 9.09% | activity, negative = inhibition [3] 6.9% | Potency [4] > 20.6 µM

O=C1c2ccccc2S(=O)(=O)N1CC(O)COc1ccc(Cl)cc1 (stereo not given)
inactive: activity change, negative = inhibition [1] -4.25% | activity change, negative = inhibition [2] -2.04% | activity, negative = inhibition [3] -1.8% | Potency [4] > 20.6 µM

Reference: PubChem BioAssay (NCATS)
